From PubChem BioAssay AID1851 (National Center for Advancing Translational Sciences (NCATS), 2009) come the findings set out here.

Each structure is given as a SMILES string. Out of some 16,000 compounds screened, about 5,700 (36%) were called active. About 24% were inconclusive and are not listed. Some of the results follow. Values without a mark were called inactive. Calls follow the shape of the dose curve; as a rule, active = well fitted curve in the direction sought with a large enough effect; inconclusive = small, poorly fitted or top-dose-only effect, or effect the other way; inactive = no such curve, though single readings can be large or run the other way.
% is scaled to controls: 0 for no effect and ±100 for the full control effect.

The target in the assay is Cytochrome P450 1A2 (Homo sapiens) (UniProt P05177). Briefly: Cytochrome panel assay with activity outcomes. To be noted: recombinant CYP, pro-luciferin dealkylation, luminescence, p450-cyp1a2; series mostly up to 57.1 µM; activity, negative = inhibition: at the top concentration.
Sequence of Cytochrome P450 1A2 (Homo sapiens) (P05177 whole entry, looked up): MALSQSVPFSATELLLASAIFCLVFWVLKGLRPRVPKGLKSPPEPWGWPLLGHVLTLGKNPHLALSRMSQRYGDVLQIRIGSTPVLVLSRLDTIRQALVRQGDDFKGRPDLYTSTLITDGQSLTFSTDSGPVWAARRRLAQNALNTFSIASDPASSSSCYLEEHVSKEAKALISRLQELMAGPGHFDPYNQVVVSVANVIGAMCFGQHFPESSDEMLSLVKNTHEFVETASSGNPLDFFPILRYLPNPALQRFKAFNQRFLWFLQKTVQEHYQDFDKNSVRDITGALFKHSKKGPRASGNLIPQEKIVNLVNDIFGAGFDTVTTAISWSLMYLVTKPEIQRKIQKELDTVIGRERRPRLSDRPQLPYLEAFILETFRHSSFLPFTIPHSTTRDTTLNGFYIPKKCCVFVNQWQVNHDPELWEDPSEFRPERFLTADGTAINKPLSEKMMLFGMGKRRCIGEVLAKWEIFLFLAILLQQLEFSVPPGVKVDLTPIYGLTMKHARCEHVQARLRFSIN
By AC50 is commonly meant the concentration at which the activity in the assay is half-maximal. For the compound `CN(C)c1ccc(-c2cc(Nc3ccc(F)cc3)ncn2)cc1`, the AC50 was 0.398 µM (active).
Take `C[C@H](Nc1ncnc2sc3c(c12)CCC3)C(=O)O`: the “activity, negative = inhibition” value is -17.4%.
On the same count and under the same terms, under `C=C(C)C(=O)N1CC2(CC(c3cccc(NC(=O)c4ccccc4)c3)=NO2)C[C@@H]1C(N)=O` (stereo not given in full) stands -6.75%.
Still for that read-out and setting: under `O=C(O)CCCSc1nc2ccccc2s1` stands -16.9% [at 11.4 µM]; under `CN(C)C(=O)/N=N\C(=O)N(C)C`, -4.71%.
Same read-out and setting: under `CC(C)NC(=O)N1CC[C@@]2(CCCN(S(=O)(=O)c3ccccc3)C2)C1` stands -2.4%.
Consider `O=C(O)c1ccc(C(=O)c2ccccc2)c(C(=O)O)c1`, for which the activity, negative = inhibition was 3.14% [at 2.29 µM].
On the same count and under the same terms, under `CN(C)C(=O)c1ccc(-c2ccc3ncnc(N4CCNCC4)c3c2)cc1` stands -13.6%.
Take `CCCCN(Cc1ccccc1)C(=O)c1cnc2n(c1=O)CCS2`: the “activity, negative = inhibition” value was -4.2%.
For the compound `C[C@@H](C(=O)O)c1ccc(C[C@@H]2CCCC2=O)cc1`, the “activity, negative = inhibition” value was -6.14%.
Turning to `CN(C)c1ncc2nc(-c3cc(F)cc(F)c3)c(=O)n(CCc3ccccc3)c2n1`, the “activity, negative = inhibition” value was -4.68%.
Still for that read-out and setting: under `CCOC(=O)c1cnc2cc(-c3ccc(C(C)(C)C)cc3)nn2c1N` stands -13.4%; under `CC(=O)Nc1ccc(N2C(=O)CSC2c2c(F)cccc2Cl)cc1` (stereo not given), -0.57%.
As to `COc1ccc(-c2cc(C(F)F)nc(-n3nc(C)cc3C)n2)cc1`, the AC50 was 1.78 µM (active).
Consider `CCCC[C@@H]1C[C@H]1C(NC(=O)c1ccccc1)c1ccc(Cl)cc1` (stereo not given in full), for which the AC50 is 1 µM (active).
The same measure, in the same setting: under `COc1ccccc1-c1nc(Nc2ccncc2)c2ccccc2n1` stands 0.316 µM (active).
For the compound `c1ccc2c(c1)nnn2CN1CCOCC1`, the activity, negative = inhibition is -8.08% [at 11.4 µM].
`O=C(Nc1ccnc(-c2cccnc2)n1)c1ccccc1Cl`: the AC50 was 0.398 µM (active).
For `Cc1cccc(C(=O)NC(=S)N2CCN(C)CC2)c1`, the “activity, negative = inhibition” value is -21.4%.
In the case of `COCCn1c(=O)cnc2cnc(Oc3ccc(OC)cc3)nc21`, the AC50 was 5.01 µM (active).
The same measure, in the same setting: under `Fc1cccc(/C=N\N=C/c2cccc(F)c2)c1` stands 0.2 µM (active).
With `Cc1cc(O)c(/C=N/Nc2cccc(Cl)c2)c(=O)o1`, the AC50 is 2.24 µM (active).
The same measure, in the same setting: under `COC(=O)c1nn(-c2ccccc2)c(=O)cc1Oc1ccccc1` stands 20 µM (active).
As for `Cc1sc(NC(=O)C(C)C)c(C(=O)Nc2ccccc2)c1C`, the half-maximal activity concentration (AC50) is 1.26 µM (active).
The same measure, in the same setting: under `Cc1nc2cnc(N3CCNCC3)nc2n(-c2ccccc2)c1=O` stands 10 µM (active).
Regarding `CCCC(=O)Nc1ccc(C(=O)NNC(=S)NC(=O)c2cccs2)cc1`, the “activity, negative = inhibition” value was 3.27%.
Consider `COc1ccc(C(=O)N2CCC3(CCN(C(=O)Nc4cccc(F)c4)CC3)CC2)cc1`, for which the “activity, negative = inhibition” value is -16.9%.
With `CCCNC(=O)OC[C@@H]1O[C@H](CCO/N=C\[C@@H](C)[C@H](OCc2ccccc2)C(C)C)C=C[C@@H]1Oc1ccc(OC)cc1`, the activity, negative = inhibition is -5.94% [at 11.4 µM].
For the compound `COc1cccc(-c2ccc3ncnc(N(C)C)c3c2)c1`, the AC50 was 0.794 µM (active).
For the compound `COc1ccccc1C(=O)NC(=S)N1CCCc2ccccc21`, the half-maximal activity concentration (AC50) was 2.24 µM (active).
Take `CN(C)c1ccc(-c2cncnc2Nc2ccccc2)cc1`: the AC50 is 0.398 µM (active).
`C#CCOC(=O)NC(/C=C/CCCC)c1ccccc1` (stereo not given): the AC50 was 15.8 µM (active).
Regarding `COc1ccccc1NC(=S)NCCc1ccccc1`, the AC50 is 12.6 µM (active).
Consider `CCN[C@@H]1C[C@H](C)S(=O)(=O)c2sc(S(N)(=O)=O)cc21`, for which the “activity, negative = inhibition” value was -7.71% [at 25.6 µM].
In the case of `O=C1CCC=C1[C@@H](O)CCc1ccccc1`, the activity, negative = inhibition was -4.4% [at 11.4 µM].
Consider `COc1ccccc1CCn1c(=O)c(-c2ccc(F)c(F)c2)nc2cncnc21`, for which the AC50 was 2 µM (active).
`O=C(CNC(=O)/C(=C\c1ccccc1)NC(=O)c1ccc(Br)cc1)OCc1ccccc1`: the “activity, negative = inhibition” value is -27.8%.
With `CC(=O)OC[C@@H]1O[C@@H](O/N=C2/C[C@@H](O)[C@@H](O)[C@@H]3[C@@H]4C(=O)N(Cc5ccc6c(c5)OCO6)C(=O)[C@H]4CC[C@@H]23)[C@H](OC(C)=O)[C@H](OC(C)=O)[C@@H]1OC(C)=O`, the activity, negative = inhibition was -15% [at 11.4 µM].
`CC[N+](CC)(CC)CC`: the “activity, negative = inhibition” value is 11.2%.
Same read-out and setting: under `CCc1nnc(NC(=O)C2CCN(C(=O)NC3CCCCC3)CC2)s1` stands -6.52%; under `COc1cccc(C(CC(=O)Nc2cccc3ccccc23)NC(=O)c2ccccc2)c1` (stereo not given), -7.28%.
Still for that read-out and setting: under `CC1=CC2=NC(=O)CC(C)(C(=O)N(CC(=O)NC(C)(C)C)Cc3cccs3)N2C=C1` (stereo not given) stands 11.6%; under `O=S(=O)(c1ccccc1)N1CCC2(CC1)CN(C(c1ccccc1)c1ccccc1)C2`, 2.71%.
With `O=C1C2=CC[C@@H]3C(=O)N(c4ccc(F)cc4F)C(=O)[C@H]3[C@H]2[C@H](O)[C@H]2O[C@H]12`, the activity, negative = inhibition was -3.38% [at 11.4 µM].
Take `Cc1ccc(N=CC2=C(O)CC(c3ccco3)CC2=O)cc1` (stereo not given): the AC50 was 25.1 µM (active).
The same measure, in the same setting: under `CN(C)Cc1ccccc1-c1ccc2ncnc(N3CCOCC3)c2c1` stands 15.8 µM (active).
With `O=S(=O)(c1ccccc1)N1CCC2(CCN(c3ncccn3)CC2)CC1`, the “activity, negative = inhibition” value is 5.5%.
Same read-out and setting: under `CC(C)NC(=O)N1CCC2(CC1)CCN(S(C)(=O)=O)CC2` stands -8.96%.
Turning to `CC(=O)O[C@H]1C2=CO[C@H](C)[C@H]3[C@H]4C5=C([C@H](O)[C@H]6O[C@@H]6C5=O)[C@H](O[C@H]4C)[C@@]23C(=O)[C@H]2O[C@@H]21`, the activity, negative = inhibition was -0.486% [at 11.4 µM].
The same measure, in the same setting: under `Cc1cc(CNC(=O)[C@H]2C[C@@H]2[C@H](NP(=O)(c2ccccc2)c2ccccc2)c2ccccc2)nn1C` stands -8.49%.
Take `CN(C)c1oc(-c2ccccc2)nc1C#N`: the AC50 was 3.16 µM (active).
On the same count and under the same terms, under `CC(C)c1cccc2cc3c(nc12)-c1cccc(=O)n1C3` stands 0.501 µM (active).
On the same count and under the same terms, under `Cn1c(=O)c(-c2ccccc2)nc2cnc(Nc3ccccc3)nc21` stands 15.8 µM (active).
As for `COc1cccc2cc3c(=O)oc4ccccc4c3nc12`, the AC50 is 0.0891 µM (active).
On the same count and under the same terms, under `Cc1cnc(CNc2ccnc(-c3ccc(N(C)C)cc3)n2)cn1` stands 2.51 µM (active); under `CC(=O)Nc1cc(C(F)(F)F)ccc1Oc1cccc(Br)c1`, 10 µM (active).
For the compound `CCCNC(=O)OC[C@@H]1O[C@H](CCO/N=C\C[C@H]2C=C[C@H](OC(C)=O)[C@@H](COC(C)=O)O2)C=C[C@@H]1Oc1ccc(OC)cc1`, the “activity, negative = inhibition” value is -4.67% [at 11.4 µM].
Take `O=C(OCc1ccccn1)c1ccc(COc2ccccc2Cl)o1`: the AC50 was 7.08 µM (active).
The same measure, in the same setting: under `COC(=O)N1CCC2(CCN(C(=O)Nc3cccc(F)c3)CC2)CC1` stands 12.6 µM (active).
Consider `CC(=O)N[C@H]1[C@@H](O[C@@H](C)C(=O)O)[C@H](O)[C@H](CO)O[C@@H]1O`, for which the “activity, negative = inhibition” value was -2.92% [at 25.6 µM].
Take `COc1ccccc1CNc1ccnc(-c2ccc(N(C)C)cc2)n1`: the AC50 was 0.794 µM (active).
Same read-out and setting: under `CN(Cc1ccco1)c1cc(-c2cccnc2)ncn1` stands 0.316 µM (active); under `Cc1cnc(CNc2ccnc(-c3cccc(C#N)c3)n2)cn1`, 1.26 µM (active).
On to `CS(=O)(=O)Nc1cccc(-c2ccc3ncnc(NCc4cccs4)c3c2)c1`, for which the AC50 is 0.0794 µM (active).
On to `Cc1cc2nc(SCCOC(=O)Nc3ccc(Cl)cc3)nc(C)c2cc1C`, for which the AC50 was 1.41 µM (active).
Consider `CCNC(=S)NNC(=O)c1cc(C)on1`, for which the “activity, negative = inhibition” value is -11.2%.
Turning to `CCN(CC)C(=O)c1sc2[nH]c(=S)n(-c3ccccc3)c(=O)c2c1C`, the “activity, negative = inhibition” value was 11.3%.
On the same count and under the same terms, under `O=C(COc1ccc(/C=N/NC(=O)c2ccccc2)cc1)Nc1ccc([N+](=O)[O-])cc1` stands -1.47%.
As to `CCOC(=O)c1c(-c2ccccc2)nc2ccccn12`, the AC50 was 1.12 µM (active).
Turning to `C[C@H]1CC(C)(C)C[C@@](OCCN2CCCCC2)(c2ccccc2)C1`, the activity, negative = inhibition was 0.209% [at 11.4 µM].
Take `COCCn1c(=O)c(-c2ccc(OC)cc2)nc2cnc(N3CCNCC3)nc21`: the AC50 was 6.31 µM (active).
In the case of `Nc1ccc(S(=O)(=O)NCCS(=O)(=O)O)cc1`, the “activity, negative = inhibition” value was -3.14% [at 2.29 µM].
Take `Cc1occc1C(=O)NNC(=O)Cc1ccccc1`: the “activity, negative = inhibition” value is -11.2%.
Still for that read-out and setting: under `CO[C@@H]1/C=C\O[C@@]2(C)Oc3c(C)c(O)c4c(c3C2=O)C(=N[C@H]2CC[C@H](O)O[C@@H]2C)C=C(NC(=O)/C(C)=C\C(=O)[C@@H]2C[C@@H]2[C@@H](O)[C@H](C)[C@@H](O)[C@H](C)[C@H](OC(C)=O)[C@@H]1C)C4=O` stands -9.54% [at 11.4 µM].
Regarding `C[C@@H](c1ccccc1)N1C(=O)[C@H]2[C@H]3[C@H](O)[C@H](O)C/C(=N/OCc4ccccc4)[C@H]3CC[C@@H]2C1=O`, the “activity, negative = inhibition” value is -3.77% [at 11.4 µM].
Take `CC(C)CC1CC(=O)OC1(C)C(=O)CSc1nc2ccccc2s1` (stereo not given): the AC50 is 7.08 µM (active).
Still for that read-out and setting: under `CCOc1ccc(NCc2nnc(SCc3ccccc3Cl)n2-c2ccccc2)cc1` stands 7.08 µM (active).
Turning to `Cc1nc2ccccn2c1/C(O)=C1\C(=O)C(=O)N(CCN2CCOCC2)C1c1cccnc1` (stereo not given), the “activity, negative = inhibition” value is -17.5%.
The same measure, in the same setting: under `Cc1ccc(S(=O)(=O)n2ccc(-c3cccc(OCc4c(F)cccc4Cl)c3)n2)cc1` stands -3.21%.
With `O=C(O)[C@H](CCc1ccccn1)c1ccccc1`, the activity, negative = inhibition is -12.5% [at 11.4 µM].
On to `COc1ccc(NC(=O)c2ccc(C)cc2Cl)c([N+](=O)[O-])c1`, for which the AC50 was 2 µM (active).
Take `COc1ccc(Cl)cc1C(=O)NCCc1ccc(S(=O)(=O)NC(=O)NC2CCCCC2)cc1`: the activity, negative = inhibition is -2.36% [at 25.6 µM].
Same read-out and setting: under `CC(=O)N1CCC2(CC1)CN(C(c1ccccc1)c1ccccc1)C2` stands 1.33%.
As to `O=C(O)c1ccccc1C(=O)NCc1ccc(F)cc1`, the AC50 is 5.01 µM (active).
As to `CCCNC(=O)OC[C@H]1O[C@@H](CCO/N=C2/[C@H]3O[C@@H]3[C@@H](O)[C@H]3[C@H]2CCn2c(=O)n(-c4ccccc4)c(=O)n23)C=C[C@@H]1Oc1ccc(OC)cc1`, the “activity, negative = inhibition” value is -12.7% [at 11.4 µM].
Same read-out and setting: under `N[C@@](CCc1ccccc1)(C(=O)O)c1ccccc1` stands -9.59% [at 11.4 µM].
In the case of `Cc1cc(C(=O)Nc2ccc(N3CCOCC3)cc2)c2ccccc2n1`, the AC50 is 10 µM (active).
Same read-out and setting: under `CCOC(=O)c1c(-c2ccccc2)cn2ccccc12` stands 0.501 µM (active).
Take `N#Cc1ccc(CN2CC3(CCN(C(=O)c4cc(C(F)(F)F)cc(C(F)(F)F)c4)CC3)C2)cc1`: the “activity, negative = inhibition” value was -2.91%.
On to `NNC(=O)[C@@H](O)[C@H](O)[C@H](O)CO`, for which the activity, negative = inhibition is -0.774% [at 11.4 µM].
Same read-out and setting: under `CC(C)(N=NC(C)(C)C1=NCCN1)C1=NCCN1` stands -3.55% [at 11.4 µM].
`O=C1C2CCCN2C(c2ccc(F)cc2)N1c1nccs1` (stereo not given): the AC50 was 3.16 µM (active).
As to `O=c1ccn([C@@H]2O[C@@H](COP(=O)(O)OP(=O)(O)O)[C@H](O)[C@@H]2O)c(=O)[nH]1`, the “activity, negative = inhibition” value is -0.565%.
Turning to `CCC(C)(C)n1nnnc1C(c1ccc(C)cc1)N1CCC(C)CC1` (stereo not given), the “activity, negative = inhibition” value is -9.54%.
Regarding `Oc1oc(-c2ccccc2)nc1C=Nc1ccccc1`, the AC50 was 0.316 µM (active).
